Inconclusive results are not listed. Values without a mark were called inactive. Activity calls are given as the source filed them. The call rests on the fitted dose curve; in most records, active means well fitted activation curve with a large enough effect in the repeat runs; inconclusive means weak or mixed curves; inactive means flat fitted curve, though single readings scatter.
Assay: A CellTox Green Cytotoxicity Assay to monitor cytotoxicity in HEK293 cells - 32 hour (AID 1224881); further: nearly all actives have a fitted effect of over 40% in size
Details: CellTox Green fluorescence; series mostly up to 76.8 µM; cytotoxicity increase: at the top concentration
Outline: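 Tox21 screen in HEK293: membrane-impermeant cyanine dye fluoresces on binding dead-cell DNA; compound pinned 5 h post-seeding, plates held at 37 C, signal read repeatedly through 40 h.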
On the % scale 0 is the no-effect control and ±100 the full control effect; potency means the concentration at half of the fitted maximal effect.

First: c1ccc(CNc2ncnc3c2ncn3C2CCCCO2)cc1 (stereo not drawn)
Second: CNCc1ccc(NC(=O)c2c[nH]c3c2C(=O)CCC3)cc1
The “cytotoxicity increase” value of the first is higher: -3.8% for the first, -12.7% for the second.

Going from Nc1ccc(NC(=O)c2ccc(N)cc2)cc1 to C=Cc1ccc(OC(C)=O)cc1, the “cytotoxicity increase” value rises from -11.8% to 28.7%.

Compared with O=C(O)CCCc1c[nH]c2ccccc12, CCCOC(=O)c1c(Cl)c(Cl)c(Cl)c(Cl)c1C(=O)OCCC is higher in “cytotoxicity increase” value: 1.67% for the first, 5.68% for the second.

Going from CCO[Si](C)(CCCOCC1CO1)OCC (stereo not drawn) to CC1=C2[C@@H]([C@H](C)CC[C@H]2/C=C(\C)C(=O)O)[C@H](O)C1, the “cytotoxicity increase” value rises from -3.41% to 0.135%.

Going from ClC1=C(Cl)C1(Cl)Cl to Nc1c(Cl)cc(Cl)cc1[N+](=O)[O-], the “cytotoxicity increase” value rises from -8.73% to 1.71%.

In the case of CC(C)(C)C1(CCc2ccc(Cl)cc2)CO1 (stereo not drawn), the Potency is reported as 21.9 µM (active).

Going from O=C1OC[C@H](Cc2cccc(O)c2)[C@H]1Cc1cccc(O)c1 to Cc1ccc(Nc2c(F)cccc2Cl)c(CC(=O)O)c1, the “cytotoxicity increase” value falls from -3.12% [at 35.3 µM] to -6.94% [at 35.3 µM].

First: CC[C@@H](CO)NCCN[C@@H](CC)CO
Second: CCCCCCCC/C=C/C(=O)O
The “cytotoxicity increase” value of the first is lower: -5.24% [at 35.3 µM] for the first, 8.69% [at 35.3 µM] for the second.

Going from CC(C)(C)C(O)/C=C/c1ccc2c(c1)OCO2 (stereo not drawn) to COc1ccc(/C=C/C(=O)c2ccc(OC)cc2OC)cc1, the “cytotoxicity increase” value falls from 10.2% [at 35.3 µM] to -18.3% [at 35.3 µM].

Compared with COc1ccc(-c2cc(C(F)F)nn2-c2ccc(S(N)(=O)=O)cc2)cc1F, CCCc1nc2c(C)cc(-c3nc4ccccc4n3C)cc2n1Cc1ccc(-c2ccccc2C(=O)O)cc1 is higher in “cytotoxicity increase” value: -5.86% [at 35.3 µM] for the first, -3.67% [at 35.3 µM] for the second.

First: COC(=O)Nc1nc2ccc(C(=O)C3CC3)cc2[nH]1
Second: O=C1CC[C@@H](C(=O)O)N1
The “cytotoxicity increase” value of the first is higher: -2.99% [at 35.3 µM] for the first, -4.95% [at 35.3 µM] for the second.

First: CC(=O)N[C@@H](Cc1ccc(O)cc1)C(=O)O
Second: Nc1ccc(N=Nc2ccc(N)cc2)cc1
The “cytotoxicity increase” value of the first is higher: -5.68% [at 35.3 µM] for the first, -15.7% [at 35.3 µM] for the second.

Reference: PubChem BioAssay (Tox21)
